The record followed here is PubChem BioAssay AID2551 (National Center for Advancing Translational Sciences (NCATS), 2010).

Where “and” joins values, the source holds several entries; their conditions need not be identical. Equal entries are not always repeated. Among all 310,000 compounds or so, about 17,000 (5.5%) were called active. Where a call stands in place of a potency, no number is given. Inconclusive results (about 11%) are left out. Calls follow the shape of the dose curve; as a rule, active = well fitted inhibition curve with a large enough effect; inconclusive = small, poorly fitted or top-dose-only effect, or effect the other way; inactive = no such curve, though single readings can be large or run the other way. The full list was thinned out, with actives kept by preference. The source holds several records for some structures; these can differ, active in one and inactive in another.
Potency is read from the fitted curve at half-maximal effect.

Nuclear receptor ROR-gamma (Mus musculus), sequence (P51450 whole entry, looked up, the tested form may be a part): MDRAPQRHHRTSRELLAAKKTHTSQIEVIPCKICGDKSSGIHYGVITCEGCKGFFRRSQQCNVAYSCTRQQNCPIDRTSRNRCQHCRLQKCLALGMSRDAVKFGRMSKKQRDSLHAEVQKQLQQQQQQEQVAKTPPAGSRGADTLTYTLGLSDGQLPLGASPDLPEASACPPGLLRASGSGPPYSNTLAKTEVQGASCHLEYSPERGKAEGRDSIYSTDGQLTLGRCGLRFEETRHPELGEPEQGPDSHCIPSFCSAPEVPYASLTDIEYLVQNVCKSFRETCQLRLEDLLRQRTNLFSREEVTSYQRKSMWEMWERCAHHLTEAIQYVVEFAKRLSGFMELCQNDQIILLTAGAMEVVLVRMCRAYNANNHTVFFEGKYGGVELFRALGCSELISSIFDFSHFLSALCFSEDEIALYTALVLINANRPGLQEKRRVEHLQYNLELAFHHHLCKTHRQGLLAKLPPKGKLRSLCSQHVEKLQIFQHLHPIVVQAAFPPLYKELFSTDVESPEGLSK

The target of the assay is Nuclear receptor ROR-gamma (Mus musculus) (UniProt P51450). Description: qHTS for inhibitors of ROR gamma transcriptional activity. Also: nearly all actives have a fitted effect of over 60% in size. The following applies: Drosophila S2 Gal4-RORgamma UAS-luciferase reporter, 20 h; series mostly up to 53.6 µM. Summed up:
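Stably transfected Drosophila Schneider cells are the test system, with ROR gamma fused to Gal4 and luciferase under UAS control; luminescence is read after 20 hr of 700 uM copper sulfate induction at ambient temperature.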
(qHTS replaces the single test concentration by a dilution series.)
Take `COc1cc(C(=O)NCc2nnc(SCC(=O)c3ccc(Cl)cc3)o2)cc(OC)c1OC`: the Potency result was “inactive”.
For the compound `CCOc1ccc(C(C(=O)NC2CCCC2)N(C(=O)c2snc(C(N)=O)c2N)C2CCCC2)cc1` (stereo not given), the Potency result is “inactive”.
Still for that read-out and setting: as for `CC(C)(C)Nc1nc(-c2ccccn2)nc2ccccc12`, the figure is 1.41 µM (active).
Turning to `COc1ccc(-n2c(C)cc(C(=O)CSc3nnc(-c4cccs4)o3)c2C)cc1`, the Potency result is “inactive”.
Consider `COc1ccc(C(=O)C2CCCN(S(=O)(=O)c3cccc(C)c3)C2)c(C)c1` (stereo not given), for which the Potency entry was “inactive”.
Turning to `CCCCNC(=S)N/N=C1\CCCCc2ccccc21`, the Potency was 2 µM (active).
Still for that read-out and setting: as for `Cc1cccc(N2C(=O)c3ccc(C(=O)Nc4cccc(C(=O)O)c4)cc3C2=O)c1`, the entry is “inactive”.
On the same count and under the same terms, as for `O=C(CS(=O)(=O)Cc1ccccc1)NCC1CCCO1` (stereo not given), the entry is “inactive”; as for `COC(=O)c1cc(C(=O)NC(C)C2CC3CCC2C3)cc([N+](=O)[O-])c1` (stereo not given), “inactive”; as for `O=C(Nc1ccncc1)c1ccc(Cl)c([N+](=O)[O-])c1`, “inactive”.
As to `CCOC(=O)N1CCN(Cc2nc(Cc3cccc(C(F)(F)F)c3)no2)CC1`, the Potency result was “inactive”.
As for `Oc1ccc(Br)cc1/C=N/Nc1ccccn1`, the Potency is 5.62 µM (active).
On to `CSc1ncccc1C(=O)NCc1ccccc1Cl`, for which the Potency entry is “inactive”.
Take `O=C(CCS(=O)(=O)c1ccc2c(c1)NC(=O)CS2)NCc1ccccc1Cl`: the Potency entry was “inactive”.
The same measure, in the same setting: in the case of `CCCc1ccc(-c2csc(NC(=O)Cc3cccs3)n2)cc1` it was 12.6 µM (active).
On the same count and under the same terms, in the case of `O=C(Cc1csc(Nc2nc(=S)[nH]c3ccccc23)n1)NCCCN1CCN(c2cccc(Cl)c2)CC1` it was 2.51 µM (active); in that of `CCOC(=O)c1sc(NC(=O)c2sc(C)nc2C)nc1C`, “inactive”; in that of `O=C(Nc1ccccc1)C1CC(=O)n2c(nc3ccccc32)N1` (stereo not given), “inactive”.
Regarding `CC(C)C(=O)NC(=S)Nc1ccccc1F`, the Potency is 7.08 µM (active).
Take `CCc1cc(-c2n[nH]c(=S)n2CC(C)C)cs1`: the Potency was 2.51 µM (active).
`CN(C(=O)c1cccc(OC2CCN(S(=O)(=O)N(C)C)CC2)c1)C1CCOC1` (stereo not given): the Potency result was “inactive”.
The same measure, in the same setting: as for `O=C(CCNC(=O)C1CCN(S(=O)(=O)c2ccccc2)CC1)NC1CC1`, the entry is “inactive”.
As for `CCC(CC)COC(=O)C1=C(C)NC(=O)NC1c1ccc([N+](=O)[O-])cc1` (stereo not given), the activity change, negative = inhibition was -0.183% [at 1.91 µM] (inactive).
Regarding `NC(=O)C(=O)N/N=C/c1ccc([N+](=O)[O-])o1`, the activity change, negative = inhibition is -19.4% [at 10 µM] (inactive).
The same measure, in the same setting: in the case of `CCOC(=O)C1=C(C)NC(=S)NC1c1cccs1` (stereo not given) it was -23.4% [at 10 µM] (inactive).
Turning to `CC(Oc1ccccc1[N+](=O)[O-])C(=O)N/N=C/c1ccoc1` (stereo not given), the Potency entry is “inactive”.
The same measure, in the same setting: in the case of `COc1ccc(/C=N/Nc2nc3ccccc3o2)cc1OC` it was “inactive”; in that of `CCOC(=O)C1=C(O)CSC1=Nc1cccc(Cl)c1`, “inactive”; in that of `CCNS(=O)(=O)c1ccc(CCC(=O)N2CCN(c3ccc(OC)cc3)CC2)cc1`, “inactive”.
Still for that read-out and setting: as for `Cc1cc2oc(=O)cc(CN3CCN(Cc4ccccc4)CC3)c2cc1C`, the entry is “inactive”; as for `C/C(=N/NC(=S)Nc1ccccc1)c1ccc2c(c1)OCO2`, 1.26 µM (active); as for `Cc1cccc(NC(=O)C(C)SCc2ccccc2)c1` (stereo not given), “inactive”.
Same read-out and setting: as for `COc1ccc(Cc2nc3ccc(C(=O)NCC4CCOCC4)cc3o2)cc1OC`, the entry is “inactive”; as for `CCS(=O)(=O)N1CCC(N2CCN(c3ccccc3)CC2)CC1`, “inactive”; as for `CS(=O)(=O)N(CC(=O)N1CCCCCC1)c1cccc(Cl)c1Cl`, “inactive”.
`Cc1nc2ccccc2n1CC(=O)N/N=C/c1cccs1`: the Potency entry was “inactive”.
With `Cc1ccc(C)c(N2CCN(C(=O)CCCCCn3c(=S)[nH]c4ccc(N5CCOCC5)cc4c3=O)CC2)c1`, the Potency was 10 µM (active).
On the same count and under the same terms, in the case of `Clc1ccccc1-c1cc(NCCN2CCOCC2)ncn1` it was “inactive”; in that of `Cc1cccc(N2CCN(C(C)C(=O)N3CCc4ccccc43)CC2)c1C` (stereo not given), “inactive”.
Same read-out and setting: as for `O=C(CN1CCN(c2ccc(Cl)cc2)CC1)c1ccccc1`, the entry is “inactive”; as for `O=C(c1ccc(Cl)cc1)N1N=C(c2ccccn2)CC1(O)C(F)(F)F` (stereo not given), 1.41 µM (active); as for `CCc1nnc(NS(=O)(=O)c2ccc(NC(=S)NC(=O)/C=C/c3cccs3)cc2)s1`, “inactive”.
Still for that read-out and setting: in the case of `CCCc1nnc(NC(=O)c2cccs2)s1` it was “inactive”; in that of `Cc1ccc2oc(C(=O)N3CCN(C)C[C@@H]3C(C)C)c(C)c2c1`, “inactive”; in that of `COC(=O)c1ccc(CNC(=O)C2CCC(=O)N(Cc3cccc(F)c3)C2)cc1` (stereo not given), “inactive”.
With `CCCCc1ccc(NC(=S)N2CCCC(CO)C2)cc1` (stereo not given), the Potency is 15.8 µM (active).
The same measure, in the same setting: in the case of `COC(=O)c1ccccc1NC(=O)C1CCN(C(=O)N2CCOc3ccccc32)CC1` it was “inactive”; in that of `Oc1ccccc1C=NC1CCCCC1N=Cc1ccccc1O` (stereo not given), “inactive”.
Same read-out and setting: in the case of `Cc1cc(-c2nnc(SCC(=O)Nc3ccc(F)cc3)n2N)n[nH]1` it was “inactive”; in that of `COc1ccccc1NC(=O)CN(c1ccccc1OC)S(=O)(=O)c1ccccc1`, “inactive”.
Same read-out and setting: in the case of `Cc1ccc(Oc2nc(-c3ccccn3)nc3ccccc23)cc1` it was 0.251 µM (active); in that of `CC(=O)Nc1cccc(OCC(=O)/C=C2\N(C)c3ccccc3C2(C)C)c1`, 7.08 µM (active).
As for `CN(CCNC(=O)c1cc2c(-c3ccccc3F)nn(C)c2s1)C1CCCCC1`, the Potency result was “inactive”.
For `COc1ccc(N(Cc2cc3ccc(C)cc3[nH]c2=O)S(=O)(=O)c2ccccc2)cc1`, the Potency result is “inactive”.
The same measure, in the same setting: in the case of `COc1ccccc1CCNS(=O)(=O)c1cc2c3c(c1)C(C)C(=O)N3CCC2` (stereo not given) it was “inactive”; in that of `O=c1oc2ccccc2cc1-c1csc(Nc2ccc(O)cc2)n1`, “inactive”; in that of `Cc1ccc(CS(=O)(=O)CCC(=O)NCc2ccc(F)cc2)cc1`, “inactive”.
For `COc1ccccc1-c1nc(N2CCN(C)CC2)c2ccccc2n1`, the Potency entry is “inactive”.
Regarding `Cc1c(NC(=O)CSc2nnnn2-c2ccc(C(=O)O)cc2)c(=O)n(-c2ccccc2)n1C`, the Potency entry is “inactive”.
In the case of `Cc1ccccc1NC(=O)C1CCN(C(=O)NC2CCCCC2)CC1`, the Potency entry is “inactive”.
In the case of `Cc1cc(C(F)(F)F)n2ncc(-c3ccccc3)c2n1`, the activity change, negative = inhibition is -12.2% [at 0.365 µM] (inactive).
For the compound `CC(=O)Nc1ccc(S(=O)(=O)N(C)CC(=O)NCCC2=CCCCC2)cc1`, the Potency entry is “inactive”.
Still for that read-out and setting: as for `COc1ccc(C2/C(=C(/O)c3ccc4c(c3)CC(C)O4)C(=O)C(=O)N2Cc2ccncc2)cc1` (stereo not given), the entry is “inactive”.
Still for that read-out and setting: as for `COc1ccc(/C(C)=N/NC(=O)c2ccc3nc[nH]c3c2)cc1`, the entry is “inactive”; as for `Cc1cccc(NC(=O)Cc2ccc(Br)cc2)n1`, “inactive”.
The same measure, in the same setting: as for `COc1ccc(C(=O)NC(=S)N2CCNC(=O)C2CC(=O)OC(C)C)cc1` (stereo not given), the figure is 4.47 µM (active); as for `Cc1cc(C)nc(SCC(=O)c2ccc(Cl)cc2)n1`, “inactive”; as for `Cn1c(C(=O)NCCc2ccsc2)cc2c(=O)n(C)c3ccccc3c21`, “inactive”.
With `CCN1C(=S)N[C@@H](CCc2ccccc2)[C@H](C(=O)OC)[C@H]1C`, the Potency result was “inactive and 2.24 µM (active)”.
Same read-out and setting: in the case of `COc1ccc2c(c1)N(C)/C(=C1/SC(=S)N(NC(C)=O)C1=O)S2` it was “inactive”; in that of `[2H]C(CCOS(N)(=O)=O)c1ccccc1` (stereo not given), “inactive”; in that of `Cc1nnc(SCC(=O)N2CCN(c3ccccc3)CC2)n1-c1ccccc1`, “inactive”.
Same read-out and setting: in the case of `Cc1ccc2cc(C)c(N3CCN(c4ccc(F)cc4)CC3)nc2c1` it was “inactive”.
The same measure, in the same setting: as for `COc1ccc(Cl)cc1C(=O)NNC(=O)c1nc2nc(C)cc(C)n2n1`, the entry is “inactive”.
Take `O=C(Nc1ccccc1)Nc1nc2ccccc2s1`: the Potency result was “inactive”.
Same read-out and setting: in the case of `CC1=C(C(=O)NC2CC(C)(C)Cc3c2cnn3-c2ccc(C)cc2)OCCO1` (stereo not given) it was “inactive”.
With `Cc1ccc(C(=O)NC(=S)NCc2cccnc2)cc1`, the Potency result is “inactive”.
Still for that read-out and setting: in the case of `Cc1ccc(C)c(N2CCN(S(=O)(=O)c3c(C)[nH]c(C)c3C(=O)N3CCCC3)CC2)c1` it was “inactive”; in that of `COc1ccc(N(CC(=O)Nc2ccc(F)c(F)c2)S(=O)(=O)c2c(C)[nH]c(=O)[nH]c2=O)cc1`, “inactive”.
On the same count and under the same terms, as for `COCCCN1C(=O)c2ccc(C(=O)OCC(=O)NCc3ccccc3OC)cc2C1=O`, the entry is “inactive”.
For the compound `C/C(CCc1ccccc1)=N\NC(=O)c1ccc(CN2CCOCC2)cc1`, the Potency entry is “inactive”.
Same read-out and setting: in the case of `COc1cc(/C=C(\C#N)c2nc3ccccc3[nH]2)ccc1O` it was “inactive”; in that of `COc1ccccc1-n1c(CNC(=O)c2ccccc2)nnc1SCC(=O)Nc1nnc(C)s1`, “inactive”; in that of `COc1ccccc1-n1cn[nH]c1=S`, “inactive”.
On the same count and under the same terms, in the case of `COc1ccc(C(=O)CCC(=O)Nc2ccc(Cl)cc2)cc1` it was “inactive”.
On the same count and under the same terms, in the case of `CCOCc1nnc(NC(=O)CSc2ccc(C)cc2)s1` it was “inactive”.
`C/C(CC(=O)Nc1ccc(C)cc1C)=N\NC(=O)C(C)C`: the Potency result is “inactive”.
The same measure, in the same setting: as for `COc1ccc(C(=O)Nc2ccc(CN3CCOCC3)cc2)cc1`, the entry is “inactive”; as for `CCc1ccc(S(=O)(=O)Nc2cc3c(cc2N2CCCCC2)n(C)c(=O)c(=O)n3C)cc1`, “inactive”.
Same read-out and setting: in the case of `Cc1csc(NC(=O)Nc2ccccc2[N+](=O)[O-])n1` it was “inactive”; in that of `Cc1cc(C)nc(Nc2ncn[nH]2)n1`, “inactive”; in that of `O=c1[nH]c(=S)[nH]c2[nH]c(=S)[nH]c12`, “inactive”.
The same measure, in the same setting: as for `CCn1c(NCCc2ccc(OC)c(OC)c2)nc2c1c(=O)n(C)c(=O)n2C`, the entry is “inactive”; as for `Cc1ccc(C)c(NC(=O)CCC(=O)NNC(=O)c2cccs2)c1`, “inactive”.
As for `O=C(Nc1ccc(S(=O)(=O)Nc2ccccn2)cc1)c1ccccc1`, the Potency entry was “inactive”.
Still for that read-out and setting: as for `CCC1S/C(=N/N=C/c2ccco2)NC1=O` (stereo not given), the figure is 1.26 µM (active).
Still for that read-out and setting: as for `Cc1cc(/C=C2\SC(=O)N(C)C2=O)c(C)n1-c1cccc(C(=O)O)c1`, the entry is “inactive”; as for `CC(C)C(=O)Nc1cccc(NC(=S)NC(=O)C(c2ccccc2)c2ccccc2)c1`, 7.08 µM (active); as for `CC(C)C(=O)Nc1cccc(NC(=O)c2ccc([N+](=O)[O-])cc2Cl)c1`, “inactive”.
With `O=C(CSc1nc2ccccc2o1)N/N=C/c1ccccc1C(=O)O`, the Potency entry was “inactive”.
